About 100 (0.036%) of roughly 280,000 compounds were called active. Another 11% or so got no clear call; they are omitted. The entries come from a sample that favours actives as a whole. Unmarked numbers belong to inactive results. Calls follow the shape of the dose curve; as a rule, active = well fitted inhibition curve with a large enough effect in the signal ratio, with a control signal flat (not every such curve was filed as active); inconclusive = small, poorly fitted or top-dose-only effect, or effect the other way, or a change in a side signal; inactive = no such curve, though single readings can be large or run the other way; the % refers to the signal ratio.
Target: Muscleblind-like protein 1 (Homo sapiens) (UniProt Q9NR56)
Sequence (Q9NR56 whole entry, looked up): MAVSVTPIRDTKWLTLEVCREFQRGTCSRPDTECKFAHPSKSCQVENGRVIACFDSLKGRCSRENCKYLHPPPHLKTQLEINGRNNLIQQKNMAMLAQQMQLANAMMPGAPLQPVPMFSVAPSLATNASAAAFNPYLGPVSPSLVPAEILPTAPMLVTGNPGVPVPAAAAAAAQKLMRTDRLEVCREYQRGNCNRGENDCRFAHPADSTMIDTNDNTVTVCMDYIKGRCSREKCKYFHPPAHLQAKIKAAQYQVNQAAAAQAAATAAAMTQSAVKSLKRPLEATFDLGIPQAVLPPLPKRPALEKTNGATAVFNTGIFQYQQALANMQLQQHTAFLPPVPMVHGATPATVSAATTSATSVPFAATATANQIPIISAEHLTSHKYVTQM
Test: qHTS Assay for Inhibitors of MBNL1-poly(CUG) RNA binding
Conditions: TR-FRET MBNL1-His/biotin-(CUG)12 binding, 665/545 ratio; series mostly up to 57.5 µM; activity change, negative = inhibition: at the top concentration
Text: NIH Chemical Genomics Center [NCGC] NIH Molecular Libraries Probe Production Centers Network [MLPCN] MLPCN Grant: R03 MH087421-01 Assay Submitter (PI): Charles Thornton NCGC Assay Overview: Expanded CTG repeats in the 3' untranslated region of the DM protein kinase (DMPK) gene causes type I myotonic dystrophy (DM1). DM1 is a multi-systemic disease with a prevalence of 1/7000. Clinical features include myotonia, progressive muscle weakness and wasting, cardiac arrhythmia, insulin resistance, hypersomnolence, cataracts, and other symptoms. The pathogenic effect of expanded CTG repeats stems from deleterious effects of the mutant transcript. CUGexp mRNA accumulates in nuclear foci and sequesters proteins of the muscleblind family, of which MBNL1 is the most common family member in skeletal muscles. The binding interaction between MBNL1 and CUGexp tracts leads to deregulation of alternative splicing and is therefore a key molecular step in the pathogenesis of DM1. To target this binding interaction, we optimized a protein-RNA binding assay in 1536-well format for identification of small molecule inhibitors of biotinylated (CUG)12 and his-tagged MBNL1 binding. Protein-RNA complex of MBNL1-His and Biotin-(CUG)12 captures the detection reagents terbium-labeled anti-His antibody and streptavidin conjugated XL665. This brings the terbium label within close proximity to XL665 to allow time-resolved fluorescence resonance energy transfer (TR-FRET). Inhibitors of MBNL1-(CUG)12 binding will disrupt TR-FRET.
NCGC Assay Protocol Summary: This is a TR-FRET binding assay with MBNL1-His and Biotin-(CUG)12 RNA. The assay uses a ratiometric measurement. In the presence of MBNL1-(CUG)12 complex, the excitation energy is transferred to the XL665 acceptor label, causing emission at 665nm, while the 545nm donor signal […]. Data were normalized to the controls for basal activity (buffer only) and 100% activity (with MBNL1-(CUG)12). […] The final titration was 92 nM to 58 uM. (3) Add 1 ul of terbium labeled anti-His antibody (0.055 ng/ul final concentration) (4) Add 1 ul of streptavidin-XL665 (5 nM final concentration) (5) Incubate 60 min at room temperature (6) Detect the assay plate in a EnVision plate reader (PerkinElmer) with Ex=340 nm, Em1=665 nm and Em2=545 nm. Keywords: mytonic dystrophy type I, DM1, muscleblind like 1, MBNL1, CUG expansion, protein-RNA binding inhibitor, high throughput screening, MLSMR, MLSCN, NIH Roadmap, qHTS and NCGC
% is scaled to controls: 0 for no effect and ±100 for the full control effect; potency is read from the fitted curve at half-maximal effect.

In the case of `COc1cccc(NC(=O)Cn2cnc3sc(C)c(S(=O)(=O)N4CCN(C)CC4)c3c2=O)c1`, the Potency was 31.6 µM (active).
For `COc1ccc(Cc2n[nH]c(=S)n2NC(=O)Nc2ccc(C)cc2)cc1`, the Potency was 25.1 µM (active).

In order of rising “activity change, negative = inhibition” value:
1. Cc1cc(C)c(NC(=O)CN2CCCCCC2)c(C)c1  -20.5%
2. O=C(Nc1ccncc1)Nc1ccc(F)cc1  -18.5%
3. CCOc1ccc(NC(=O)c2nc(SCC)ncc2Cl)cc1  -14.6%
4. CCCCN(CCCC)CCCNC(=O)CN1C(=O)COc2ccc(S(=O)(=O)N3CCC(C)CC3)cc21  -14.2%
5. COc1ccc(NS(=O)(=O)c2cc(C(=O)Nc3ccccc3C(=O)O)ccc2C)cc1  -13.3%
6. O=C(c1ccccc1)N1N=C(c2ccccc2O)CC1c1ccc(Br)cc1 (stereo unspecified)  -12.2%
7. COc1ccc(CCNCc2c(-c3ccccc3)n(C)c3ccccc23)cc1  -10.3%
8. Cc1cc(=O)[nH]c(Nc2cccc(Br)c2)n1  -10%
9. O=C(NCc1cccc(Cl)c1)C1CCC(=O)N(C2CC2)C1 (stereo unspecified)  -9.91%
10. COc1ccc(NC(=S)NCCNC(C)=O)cc1  -8.99%
11. CC(=O)N1c2ccc(S(=O)(=O)NCCC(=O)N(C)C3CCCCC3)cc2CC1C (stereo unspecified)  -7.41%
12. CN(CC1CCCO1)S(=O)(=O)c1ccc(C(=O)Nc2ccc(F)cc2)cc1 (stereo unspecified)  -7.38%
13. CCOc1ccc(NC(=O)CN2CCN(CC(=O)Nc3ccc(OC)cc3)CC2)cc1  -6.49%
14. Cc1cc(=O)oc2c(C)c(OC(C)C(=O)NC3CCN(Cc4ccccc4)CC3)ccc12 (stereo unspecified)  -6.34%
15. CCC(CC)c1nnc(NC(=O)C2CCN(C(=O)c3ccco3)CC2)s1  -6.3%
16. CCOC(=O)C1(CCOC)CCN(Cc2cc3ccccc3s2)CC1  -6.13%
17. COc1cccc(NC(=O)C2CCCN(c3ncnc4c3nc3n4CCCCC3)C2)c1 (stereo unspecified)  -5.89%
18. COC(=O)c1ccc(CN2CCCC(C(=O)Nc3cccc(-n4cnnn4)c3)C2)cc1 (stereo unspecified)  -5.86%
19. C=CCNc1nc(N)c([N+](=O)[O-])c(NC2CCCCC2)n1  -5.63%
20. Nc1nc(Nc2ccccc2F)nc(NC2CCCCC2)c1[N+](=O)[O-]  -5.13%
21. COc1ccc(CCNC(=O)c2ccccc2OCc2ccccc2)cc1  -4.43%
22. COc1cccc(C(=O)Nc2ccc(N3CCN(C(=O)c4ccco4)CC3)cc2)c1  -4.34%
23. Cc1sc2ncn(CC(=O)NCCN(C)C)c(=O)c2c1S(=O)(=O)N1CCC(C)CC1  -4.22%
24. CCCCC(CC)CNCc1cccn1CCN1CCOCC1 (stereo unspecified)  -4.21%
25. CC(CCc1ccc(O)cc1)NCc1ccc(Cl)cc1Cl (stereo unspecified)  -4.16%
26. Cc1ccccc1C(=O)N1CCN(c2ccc(NC(=O)c3cccs3)cc2)CC1  -3.93%
27. O=C(NCCCO)c1cc2c([nH]c3ccccc32)c(-c2ccc(F)cc2)n1  -3.77%
28. O=S(=O)(c1cccc(Cn2nnc(-c3ccc(F)cc3)n2)c1)N1CCOCC1  -3.65%
29. CCc1ccc(C(CNc2nc(C(F)(F)F)nc3ccccc23)N(C)C)cc1 (stereo unspecified)  -3.64%
30. CC(C)c1ccc(S(=O)(=O)N2CCN(C(=O)c3ccc(N4CCCC4)c([N+](=O)[O-])c3)CC2)cc1  -3.33%
31. CCCCCN(C(=O)CCC(=O)OCC(=O)NCc1ccc(OC)cc1)c1c(N)n(CCCC)c(=O)[nH]c1=O  -3.21%
32. COc1cc(Nc2nc3ccc(Cl)cc3n3cnnc23)cc(OC)c1OC  -3.17%
33. C/C(=N\NC(=O)c1ccoc1C)c1ccccc1O  -2.77%
34. Cc1ccc(CS(=O)(=O)CCC(=O)NCc2ccc(F)cc2)cc1  -2.74%
35. Cc1[nH]c2ccccc2c1C(=O)CN1CC(C)CC(C)C1 (stereo unspecified)  -2.63%
36. CCC(C)[C@H](NC(=O)N1CCn2c1nc1ccccc12)C(=O)NCc1ccc(OC)cc1 (stereo partly specified)  -2.53%
37. O=C(CNc1cccc(S(=O)(=O)N2CCCCC2)c1)Nc1ccccc1F  -2.44%
38. Cc1ccc2sc(N(CCN(C)C)C(=O)/C=C/c3cccs3)nc2c1C  -2.08%
39. CC1CCN(C(=S)NC(=O)c2ccccc2Br)CC1  -1.98%
40. CC(=O)N1c2ccc(S(=O)(=O)N3CCC(C(=O)N4CCN(c5ccccc5)CC4)CC3)cc2CC1C (stereo unspecified)  -1.97%
41. COc1cccc(CN(C)CC(O)COC(c2ccccc2)c2ccccc2C)c1 (stereo unspecified)  -1.85%
42. Cc1[nH]c(C)c(S(=O)(=O)N2CCN(c3cccc(C(F)(F)F)c3)CC2)c1C(=O)N1CCCCC1  -1.53%
43. COc1ccc(N2CCN(C(=O)Cn3cnc4sc(C)c(S(=O)(=O)N5CCOCC5)c4c3=O)CC2)cc1  -1.37%
44. COc1cccc(CCNC(=O)c2cccc(NC(=O)C3=C(C)OCCS3)c2)c1  -1.35%
45. Cc1ccc(C)c(N2CCN(C(=O)CCCn3c(=O)c4cccn4c4cccnc43)CC2)c1  -1.23%
46. CC(=O)N1CCOc2ccc(S(=O)(=O)N3CCN(c4cccc(C(F)(F)F)c4)CC3)cc21  -1.07%
47. CCCOc1ccc(C2=CSC3=NCCN23)cc1Cl  -1.02%
48. COc1ccc(OC)c(CNC(=O)Cn2nc(C)c3c(C)n(-c4ccc(C)cc4)nc3c2=O)c1  -0.935%
49. O=C(C1CCC(=O)N(C2CC2)C1)N1CCN(c2ccc(Cl)cc2)CC1 (stereo unspecified)  -0.926%
50. Cc1cc(Cl)ccc1OCCCC(=O)Nc1cccc(-n2cnnn2)c1  -0.924%
51. COc1cccc(C(=O)N/N=C(\C)c2cccc(NC(=O)c3ccc(F)cc3)c2)c1OC  -0.886%
52. Cc1ccc(OCC(=O)Nc2ccc(N3CCN(C(=O)c4ccco4)CC3)cc2)c(C)c1  -0.689%
53. C[C@H]1[C@H]2c3nc4ccccc4n3C[C@H]1ON2C1CCCCC1  -0.651%
54. COc1ccc(CSc2nnnn2-c2ccc(O)cc2)cc1F  -0.34%
55. COc1ccc(CN(C)C(=O)c2cc(-c3ccc(C)cc3C)nc3ccccc23)c(OC)c1OC  -0.265%
56. CCOCCCNc1nc(-c2ccccc2)nc2ccccc12  -0.21%
57. COc1ccc(CC(=O)N/N=C/c2cc([N+](=O)[O-])cc(Br)c2O)cc1  -0.176%
58. C[C@H](NC(=O)[C@@H]1Cc2ccccc2CN1C(=O)OC(C)(C)C)C(=O)NC1CCCC1  0.26%
59. Cc1cc(C)c(SCCc2ccncc2)c(C)c1  0.435%
60. COc1ccc(CN(C)C(=O)Cc2ccsc2)c(OC)c1OC  0.57%
61. COc1ccc(C(=O)CC(=O)C(=O)Nc2cc([N+](=O)[O-])ccc2OC)cc1  0.59%
62. COC(=O)c1cc(S(=O)(=O)N2CCN(c3cc(C)ccc3C)CC2)c[nH]1  0.607%
63. Cc1cc(Cl)ccc1C(=O)C1CCCN(C(=O)c2nonc2C)C1 (stereo unspecified)  0.612%
64. CCOCCCn1c(SCC(=O)Nc2cc(OC)ccc2OC)nc2ccccc2c1=O  0.658%
65. O=C(Nc1ccc(Cl)cc1)c1cccc(OC(=S)N2CCOCC2)c1  0.659%
66. Cc1nnc(NC(=O)C(c2ccccc2)c2ccccc2)s1  1.22%
67. CCOc1ccc(NC(=O)C(C)N2C(=O)c3ccccc3C2=O)cc1 (stereo unspecified)  1.24%
68. CCc1ccc(/C=N/NC(=O)c2nnn(-c3nonc3N)c2CN2CCc3ccccc32)cc1  1.76%
69. COc1ccccc1N1CCN(S(=O)(=O)CCNC(=O)c2ccc(OC(C)C)cc2)CC1  1.83%
70. CCc1ccc(NC(=O)CN2CCC(C(=O)c3ccc(OC)cc3)CC2)cc1  2.27%
71. Cc1ccc(-c2noc(C3CCCN(C(=O)c4cccc(Cl)c4)C3)n2)o1 (stereo unspecified)  2.29%
72. Cc1c(C)c2ccc(OCC(=O)N3CCN(c4cccc(Cl)c4)CC3)cc2oc1=O  2.33%
73. COc1ccc(N2CCN(C(=O)[C@@H](NC(=O)c3cc(OC)cc(OC)c3)C(C)C)CC2)cc1  2.58%
74. COc1ccccc1CCNC(=O)c1c(C)nn(CC(C)C)c1Cl  2.7%
75. CCC(=O)c1cn(CCOc2ccccc2OC)c2ccccc12  2.83%
76. COc1ccc(N2CCN(S(=O)(=O)CCNC(=O)C34CC5CC(CC(C5)C3)C4)CC2)cc1  3%
77. COc1cc(C(=O)NCc2ccncc2)cc(Br)c1OCc1ccccc1  3.45%
78. CC1(C(=O)NNC(=S)NCC2CCCO2)CC1(Cl)Cl (stereo unspecified)  3.47%
79. CCOc1ccc(NC(=O)CCCCCN2C(=O)[C@@H]3Cc4ccccc4CN3C2=O)cc1  4.13%
80. O=[N+]([O-])c1ccc(O)c(/C=N/Nc2ccccc2[N+](=O)[O-])c1  4.22%
81. CC(=O)N1CCN(c2ccccc2NC(=S)NC(=O)c2cc3ccccc3o2)CC1  4.92%
82. CC1CN(C(=S)Nc2ccccc2F)CC(C)O1 (stereo unspecified)  5%
83. CCC1Sc2ccc(S(=O)(=O)CCC(=O)NCc3cccs3)cc2NC1=O (stereo unspecified)  5.1%
84. Cc1ccc(CN2CCC(n3nccc3NC(=O)CCCc3ccccc3)CC2)o1  5.27%
85. Cc1ccc(OCC(=O)Nc2ccc(C(=O)O)cc2NC(=O)COc2ccc(C)c(C)c2)cc1C  6.17%
86. CN(CC(=O)Nc1ccc(F)cc1)C(=O)c1ccc(-c2ccc(Cl)cc2)o1  8.57%
87. O=C(Nc1ccccc1N1CCCC1)c1ccc2ccccc2c1  9.01%
88. COc1cccc(Cn2cc(/C=N/NC(=O)c3cc(O)cc(O)c3)c3ccccc32)c1  11.8%
89. CCOc1ccc(CCNC(=O)CCc2nnc3ccc(N4CCCC4)nn23)cc1OCC  13.4%
90. CCCC(=O)N1CCN(c2nnc(-c3ccc(C)cc3)c3ccccc23)CC1  15%
91. COc1ccc(C(=O)c2c(C)c(CCC#N)n3ccccc23)c(OC)c1  15.2%
92. CC(=O)c1ccc(NC(=O)c2sc3nc4n(c(=O)c3c2C)CCCCC4)cc1  18.1%
93. COc1ccc(NC(=O)c2cc([N+](=O)[O-])ccc2NC(=O)CNC2CCCCC2C)c(OC)c1 (stereo unspecified)  18.6%
94. Cc1ccc2nc(-c3ccncc3)cc(C(=O)Nc3ccncc3)c2c1  20.1%
95. CCCCn1c(-c2cccc(C)c2)nc2cc3[nH]c(=O)c(C(C)C)nc3cc21  24.5%
96. CCCn1c(C2CCCN2c2nc(-c3ccc(OC)cc3)cs2)nc2ccccc21 (stereo unspecified)  46.7%
97. O=C(NCCCN1CCOCC1)c1ccc2c(c1)N(Cc1cccc(F)c1)C(=O)c1ccccc1S2  76.5%
98. CC(=O)c1ccc(N2CCN(C(=O)C3CCN(S(=O)(=O)c4ccc5c(c4)CC(C)N5C(=O)C4CC4)CC3)CC2)cc1 (stereo unspecified)  119%

With `O=C1OC2(CCCCC2)CC2=C1C1O[C@](c3ccsc3)(Cc3ccccc31)O2` the activity change, negative = inhibition was -2.14% [at 11.5 µM].
